In all, about 67,000 compounds went through this assay and about 300 (0.45%) showed an effect of 50% or more. The sample as a whole holds a higher share of strong results than the screen did.
target: Polyketide synthase Pks13 (Mycobacterium tuberculosis (strain ATCC 25618 / H37Rv)) (UniProt I6X8D2); test: Mycobacterium tuberculosis Polyketide synthase 13 Thioesterase (PKS13); format: functional; parameters: scale not given: in the data most compounds retested in dose-response had high values; conditions: 30 µM
Sequence (I6X8D2 whole entry): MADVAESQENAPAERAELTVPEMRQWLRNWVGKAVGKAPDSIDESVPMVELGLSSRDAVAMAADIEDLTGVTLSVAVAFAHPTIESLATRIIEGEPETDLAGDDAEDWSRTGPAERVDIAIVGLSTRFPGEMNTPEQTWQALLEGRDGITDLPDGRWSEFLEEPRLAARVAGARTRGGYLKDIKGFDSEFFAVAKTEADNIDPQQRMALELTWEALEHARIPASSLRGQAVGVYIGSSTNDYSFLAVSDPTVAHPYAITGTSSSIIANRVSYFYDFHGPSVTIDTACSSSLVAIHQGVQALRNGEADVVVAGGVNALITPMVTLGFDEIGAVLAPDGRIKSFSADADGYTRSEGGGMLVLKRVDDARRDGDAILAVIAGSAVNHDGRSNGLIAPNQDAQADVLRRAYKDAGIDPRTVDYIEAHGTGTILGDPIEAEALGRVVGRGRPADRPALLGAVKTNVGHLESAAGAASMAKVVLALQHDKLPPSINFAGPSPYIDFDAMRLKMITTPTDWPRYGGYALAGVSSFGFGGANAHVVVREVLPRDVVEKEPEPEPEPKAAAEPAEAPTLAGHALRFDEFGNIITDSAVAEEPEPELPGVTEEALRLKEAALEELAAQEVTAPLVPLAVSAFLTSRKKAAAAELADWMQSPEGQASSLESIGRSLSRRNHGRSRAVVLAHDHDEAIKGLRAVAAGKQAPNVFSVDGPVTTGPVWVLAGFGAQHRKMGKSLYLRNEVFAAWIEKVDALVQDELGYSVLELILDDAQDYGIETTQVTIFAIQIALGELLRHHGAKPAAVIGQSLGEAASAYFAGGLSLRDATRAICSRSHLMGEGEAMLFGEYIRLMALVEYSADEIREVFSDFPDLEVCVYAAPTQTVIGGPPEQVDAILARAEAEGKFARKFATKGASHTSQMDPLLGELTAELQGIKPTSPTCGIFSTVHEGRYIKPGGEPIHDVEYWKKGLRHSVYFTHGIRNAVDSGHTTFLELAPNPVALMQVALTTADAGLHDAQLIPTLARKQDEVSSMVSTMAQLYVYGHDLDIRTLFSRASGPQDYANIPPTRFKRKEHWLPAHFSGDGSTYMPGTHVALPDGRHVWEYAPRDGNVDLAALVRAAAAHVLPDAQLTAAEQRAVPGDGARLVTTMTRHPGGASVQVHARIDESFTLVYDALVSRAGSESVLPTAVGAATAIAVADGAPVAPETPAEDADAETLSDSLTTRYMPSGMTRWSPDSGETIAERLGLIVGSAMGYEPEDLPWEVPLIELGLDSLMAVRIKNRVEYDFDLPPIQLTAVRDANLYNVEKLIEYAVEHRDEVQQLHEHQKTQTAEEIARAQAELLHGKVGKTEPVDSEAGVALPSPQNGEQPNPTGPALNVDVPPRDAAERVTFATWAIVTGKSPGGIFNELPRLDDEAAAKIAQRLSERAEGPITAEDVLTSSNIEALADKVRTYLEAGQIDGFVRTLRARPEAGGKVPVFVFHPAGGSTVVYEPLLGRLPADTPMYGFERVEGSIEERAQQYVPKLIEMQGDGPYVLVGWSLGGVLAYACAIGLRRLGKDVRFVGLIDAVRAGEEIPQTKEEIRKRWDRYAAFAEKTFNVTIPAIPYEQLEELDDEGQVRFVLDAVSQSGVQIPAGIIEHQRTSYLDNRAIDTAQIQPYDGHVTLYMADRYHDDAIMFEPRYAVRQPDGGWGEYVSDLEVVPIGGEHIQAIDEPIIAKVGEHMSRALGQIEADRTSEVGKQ

Row | SMILES | Percent Effect [%]
1 | CC(C)c1nnc(NC(=O)CSCc2cc(=O)n3ccccc3n2)s1 | -12.4
2 | O=C(c1ccco1)N1CCO[C@@H]2CN(c3ccccn3)CC[C@@H]2C1 | 52.6
3 | Cc1ccc(CC(=O)N2CC[C@@H]3NC(=O)CC[C@@H]32)cc1 | -1.54
4 | Cc1nc(CNC(=O)NC(C)c2ccc3c(c2)OCCCO3)cs1 (stereo not drawn) | -3.62
5 | CO[C@H]1CC[C@H]2[C@H]1OCCN2C(=O)c1ccc(C)nc1 | -32.1
6 | COCCc1noc(-c2cn(Cc3ccccc3C)nn2)n1 | -13.8
7 | CCN1C(=O)CC[C@@H]2[C@H]1CCN2S(=O)(=O)c1cccs1 | -25.3
8 | CCc1ccc(CN2CC[C@H]3C[C@H](c4nnc(C)[nH]4)O[C@@H]3C2)o1 | 32
9 | CCN1CCN(S(=O)(=O)N2CCCC2)[C@H]2CS(=O)(=O)C[C@H]21 | -23.5
10 | Cc1cc(S(=O)(=O)Nc2cccc(-n3cccc3)c2)sc1C(=O)O | 74
11 | O=C(C1CCCCC1)N1C[C@H]2CNC[C@H]2C1 | -22.2
12 | COc1ccc(CNC[C@@]2(COc3cccnc3)C[C@@H](O)[C@@H](O)C2)cc1 | 0.869
13 | Cc1ncnc2c1CCN(C(=O)c1cccnc1)CC2 | -18.2
14 | CCc1cccc2cc(CNCCCN3CCOCC3)c(=O)[nH]c12 | 16.5
15 | CN(C)c1ncc2c(n1)C1(CCN(Cc3ccccc3)C1)COC2 (stereo not drawn) | -6.74
16 | O=C(NCc1ccco1)[C@H]1C[C@H]2OCC[C@H]2N(C(=O)c2ccnnc2)C1 | -21.2
17 | CC(C)CCC(=O)NC(C)c1nnc2n1CCCCC2 (stereo not drawn) | -2.75
18 | N#Cc1cccc(N2CCC3(CC2)Nc2ccccc2NC3=O)n1 | -22.8
19 | O=C(c1ccsc1)N1CCN2C[C@H](OCc3ccccn3)C[C@H]2C1 | -2.94
20 | CC(NC(=O)N1CCC(CC(N)=O)CC1)c1csc2ccccc12 (stereo not drawn) | -11.9
21 | CC(C)N1Cc2cccc(NCC(=O)N(C)C)c2C1 | -31.9
22 | CC1CCc2nc(O)c(C(=O)NCCCN3CCN(C)CC3)cc2C1 (stereo not drawn) | 82.6
23 | CC(C)NC(=O)c1cc2c(nc1N(C)C)CCN(S(=O)(=O)C1CC1)CC2 | 33.7

Row | SMILES | Percent Effect [%]
24 | O=C(CCc1cc(Cl)no1)N1CCC(c2cc3ncccc3cn2)CC1 | 129
25 | CN(C)C[C@H]1OC[C@@H]2CCN(C(=O)c3ccc[nH]3)C[C@@H]21 | 11.4
26 | CCS(=O)(=O)N1CC[C@H]2OCC[C@@]2(c2nnc(C)o2)C1 | -32.8
27 | CCN(Cc1nc2c(cnn2C)c(=O)[nH]1)c1cccc(F)c1 | -8.73
28 | Cc1cc(-c2cnn(CCNC(=O)c3snnc3C)c2C2CC2)on1 | 90.2
29 | O=C(c1ccncc1)N1C[C@@H]2CC[C@H](C1)N(S(=O)(=O)c1cccnc1)C2 | -25.8
30 | O=C(NCc1ccco1)[C@H]1C[C@H]2OCC[C@H]2N(S(=O)(=O)C2CC2)C1 | -7.99
31 | CC(C)(C)c1nc(CN2CCc3onc(-c4cccc(F)c4)c3C2)no1 | -16.5
32 | Cc1cnc(C(=O)N2C[C@H]3CN(Cc4cccnc4)C[C@H]3C2)cn1 | -17.6
33 | CC(C)Nc1nc2c(cc1C(=O)NCC1CC1)CCN(S(C)(=O)=O)CC2 | 85.6
34 | O=C(CCc1n[nH]c2c1CCCC2)N1C[C@@H]2CC[C@H](C1)N(CC1CC1)C2 | -15.4
35 | CC(=O)N1CCC(NC(=O)c2cc(S(N)(=O)=O)ccc2C)CC1 | -0.331
36 | CNC(=O)c1cnc(/C=C/c2cc(OC)c(OC)c(OC)c2)s1 | 17.9
37 | CCc1nc(C2CCCN2C(=O)c2nc(C)n3ccccc23)no1 (stereo not drawn) | 75.3
38 | CCCc1ccc(C(=O)N2CCc3c(nc(C)nc3N(C)C)C2)cc1 | 6.78
39 | COC(=O)CNC(=O)Cn1ccc2cccc(OC)c21 | -29.2
40 | CCOCC1CN(C(=O)c2cccs2)Cc2cnn(CC3CC3)c21 (stereo not drawn) | 80.6
41 | O=C(Nc1nc2c(s1)CN(S(=O)(=O)C1CC1)CC2)c1ccc(Cl)s1 | 13.8
42 | Cc1cccc(COc2ccc(NC(=O)C(C)NC(N)=O)c(C)c2)c1 (stereo not drawn) | 53
43 | O=C(c1ncccn1)N1C[C@@H]2COC[C@]2(COCc2cccnc2)C1 | -13.2
44 | CN(C)C[C@@H]1CCC[C@@H]2CN(c3cccnc3)C[C@@H]21 | -20.9
45 | O=C1O[C@@H]2CN(c3ccccn3)C[C@@H]2N1CCCc1ccc(F)cc1 | -15.8
46 | Cn1cc(C2CCCN2C(=O)Cn2c(=O)oc3ccccc32)cn1 (stereo not drawn) | -24.9

Row | SMILES | Percent Effect [%]
47 | CCO[C@H]1CC[C@H]2[C@H]1OCCN2C(=O)c1nn(C)c2ccccc12 | -2.76
48 | CC(C)CCN1CCc2cc(C(=O)N(C)C)c(NCC3CC3)nc2CC1 | -8.68
49 | Cn1c(NCCC(=O)N2CCCC2)c(C#N)c(=O)n(C)c1=O | 1.71
50 | Cc1ccc2nc(-c3cnc(N)nc3)cc(C(=O)N(C)C)c2c1 | 1.85
51 | Cc1nn(C)cc1-c1ccnc(N(C)Cc2ccc(F)cc2)n1 | -13.2
52 | Cc1cnc(N2C[C@@H]3[C@@H](C2)OCC(=O)N3CCN(C)C)nc1 | 3.47
53 | c1cc(CN2CC[C@@H]3CN(c4cnccn4)C[C@@H]3C2)ccn1 | -15.9
54 | Cn1cc(-c2cc(C(F)F)n3nc(CCC(=O)O)nc3n2)cn1 | 51.2
55 | O=c1[nH]c(NCCO)nc2c1C1(CCCC1)Cc1ccccc1-2 | 12.1
56 | Cn1cnc(-c2nc(C(=O)NCC3CCCO3)c3ccccn23)c1 (stereo not drawn) | 5.5
57 | CC(O)CN1CCC(CNCc2ccc(C(N)=O)cc2)CC1 (stereo not drawn) | -12.3
58 | CC(C)N(CCC#N)C(=O)c1cnc(-c2ccc3c(c2)OCO3)s1 | 46.5
59 | CC1(C)Cc2ccccc2-c2nc(NCCO)[nH]c(=O)c21 | 88.1
60 | C=Cn1ncc(CN2C[C@@H]3CCCN3C[C@@H]2CCSC)c1C | -1.08
61 | COCc1noc(-c2ccc(N(C)Cc3ncccc3C)nc2)n1 | 5.81
62 | O=c1[nH]c(NCCO)nc2c1C1(CCCCC1)Cc1ccccc1-2 | -23
63 | c1ccc2c(c1)C(NC1CCCC1)CC21CCNCC1 (stereo not drawn) | -6.43
64 | O=c1[nH]c(NC2CCCC2)nc2nccc(-c3ccsc3)c12 | 43
65 | O=c1[nH]c(NC2CCCC2)nc2nccc(-c3ccco3)c12 | 52.1
66 | Cc1csc([C@H]2C[C@@H]3CCN(C(=O)c4cnccn4)C[C@H]3O2)n1 | -30.8
67 | O=C(O)[C@]12CCCN(Cc3ccccc3)C[C@H]1CN(c1ncccn1)C2 | -25.9
68 | CN(Cc1ccncc1)C1CCC[C@@H]2CN(c3ncccn3)C[C@H]12 (stereo partly drawn) | -25.8

From ChEMBL document CHEMBL3988442, “University of Dundee, Small-Polar-MMV Screening Library” (2021)
